Measurements taken from ChEMBL document CHEMBL1157539, “Thousands of chemical starting points for antimalarial lead identification” (Nature, 2010).

What was measured:
Assay type in all cases: functional
Plasmodium falciparum [1] = assay: GSK_TCMDC: Inhibition of Plasmodium falciparum 3D7 in whole red blood cells, using parasite LDH activity as an index of growth. Test compounds present at 2uM
Plasmodium falciparum [2] = assay: GSK_TCMDC: Inhibition of Plasmodium falciparum Dd2 in whole red blood cells, using parasite LDH activity as an index of growth. Test compounds present at 2uM
HepG2 = assay: GSK_TCMDC: Percent inhibition of human HepG2 cell line. Test compounds present at 10uM.

Row | Structure (SMILES) | Inhibition (Plasmodium falciparum [1]) | Inhibition (Plasmodium falciparum [2]) | Inhibition (HepG2)
1 | Oc1cc(Nc2ccnc3cc(I)ccc23)c(F)cc1Cl | 92% | 77% | 0%
2 | CC(C)C[C@H](NC(=O)c1cc2ccccc2s1)C(=O)N[C@H]1CCN(Cc2ccc(I)c(OC3CCN(C)C3)c2)C1.O=C(O)C(F)(F)F (stereo partly specified) | 100% | 95% | 99%
3 | COc1cc2c(cc1C=CC(=O)N1CCN(Cc3nc(O)c4c(C)c(C)sc4n3)CC1)OC(C)C2 (stereo unspecified) | 82% | 87% | 0%
4 | CCCCN(Cc1cc(Cl)c(OCC)c(OC)c1)c1ccc(C(O)(C(F)(F)F)C(F)(F)F)cc1.O=C(O)C(F)(F)F | 92% | 97% | 5%
5 | O=C1Nc2cccc3c2C1(CCCCN1CCC(c2c(-c4ccc(F)cc4)[nH]c4ccccc24)CC1)CCC3 (stereo unspecified) | 91% | 28% | 25%
6 | C=C[C@H]1CN2CC[C@H]1C[C@H]2[C@H](O)c1ccnc2ccc(OC)cc12.O.O=S(=O)(O)O | 97% | 22% | 0%
7 | O=C(O)C(F)(F)F.OCC1CCN(Cc2ccc(-c3ccc(-c4nc5cc(C(F)(F)F)ccc5[nH]4)cc3)cc2)CC1 | 100% | 91% | 17%
8 | N#C/N=C(\NCCCCCCCCN/C(=N\C#N)NCCSCc1csc(N=C(N)N)n1)NCCCSc1csc(N=C(N)N)n1 | 91% | 24% | 0%
9 | O=C(NCCCCCN1CCC(c2c[nH]c3ccccc23)CC1)Nc1ccc(Cl)c(Cl)c1 | 92% | 0% | 42%
10 | Cc1cccc2nc(-c3cccc(-c4cccc(NC(=O)C(C)CN(C)C)c4)c3)[nH]c12 (stereo unspecified) | 100% | 97% | 16%
11 | O=C(NC1CCN(Cc2ccc3c(c2)OCCO3)CC1)c1ccc(-c2cccc(Cl)c2)s1.O=C(O)C(F)(F)F | 93% | 9% | 46%
12 | CCNc1c2ccc(Cl)cc2nc2ccc(OC)cc12.Cl | 99% | 100% | 16%
13 | CCOC(=O)CCc1cc(F)c(F)c(OC[C@H](O)CNC(C)(C)C(O)c2ccc3ccccc3c2)c1.Cl (stereo partly specified) | 99% | 92% | 12%
14 | CCN(CCCN1CCCCC1)c1cc(C)nc(Nc2ccc(C)cc2C)n1.O=C(O)C(F)(F)F | 91% | 35% | 33%
15 | CCN1CCN(Cc2c(O)ccc3c(=O)c(Oc4cc(C)cc(C)c4)c(C(F)(F)F)oc23)CC1 | 96% | 90% | 6%
16 | CCCCCCCN1CCC(NC(=O)Nc2ccnc3ccc(OC)cc23)C(CO)C1.O=C(O)C(=O)O (stereo unspecified) | 94% | 69% | 23%
17 | CC[C@H](C)CNC(=O)c1cncc(-c2ccc(CN(C)C3CCN(C)CC3)cc2)c1.O=C(O)C(F)(F)F | 100% | 97% | 0%
18 | O=C(/C=C/c1ccc(Cl)c(Cl)c1)NCCCCCN1CCC(NC(=O)Nc2ccccc2Cl)CC1 | 100% | 23% | 56%
19 | CCc1ccc(CNCC(CCNc2cc(=O)c3ccccc3[nH]2)NCc2cc(Br)cc(Br)c2)o1 (stereo unspecified) | 100% | 92% | 0%
20 | COc1ccc(NC(=O)[C@H](CC(C)C)Nc2cc(C)nc(NCCc3cccs3)n2)cc1.O=C(O)C(F)(F)F | 100% | 68% | 5%
21 | Cc1ccc(F)c(OC2CCN(c3ccc(C(=O)NC4CC4)cn3)CC2)c1 | 92% | 72% | 10%
22 | Cc1cc(N(C)C)nc(Nc2ccc(NC(=O)COc3ccccc3)cc2)n1 | 100% | 67% | 15%
23 | NC(=O)C1CCN(Cc2cccc(-c3ccc(-c4nc5cc(C(F)(F)F)ccc5[nH]4)cc3)c2)CC1.O=C(O)C(F)(F)F | 100% | 94% | 7%
24 | Cc1nnc2c(NC(=O)NC3CCCC3)cc3cc(-c4ccc(CN(C)C)cc4)ccc3n12 | 100% | 37% | 100%
25 | Cc1cccc(Cn2c(Cc3ccccc3)nnc2Sc2ccc([N+](=O)[O-])c(C#N)c2)c1 | 91% | 3% | 17%
26 | CCCN(CCC)CCCNc1ccc(C(=O)Nc2ccc(C)c(F)c2)cc1[N+](=O)[O-] | 100% | 94% | 33%

Row | Structure (SMILES) | Inhibition (Plasmodium falciparum [1]) | Inhibition (Plasmodium falciparum [2]) | Inhibition (HepG2)
27 | CC(C)(C)Nc1cc(C(=O)N[C@@H](Cc2ccccc2)[C@H](O)CNC2CCOCC2)cc(N2CCCCS2(=O)=O)c1 | 99% | 98% | 0%
28 | Cc1sc(CNCCCNc2cc(=O)c3ccccc3[nH]2)c(I)c1C.Cl | 94% | 48% | 0%
29 | O=C(NC1CCC(N2CCC(Cc3ccc(F)cc3)CC2)CC1)c1cc2ccccc2[nH]1 (stereo unspecified) | 98% | 39% | 60%
30 | COc1cc(C(=O)N2COCC(CCCN3CCC(N4CCCC4)CC3)(c3ccc(Cl)c(Cl)c3)C2)cc(OC)c1OC (stereo unspecified) | 95% | 70% | 5%
31 | Cc1noc(C)c1-c1ccc2c(Nc3nccc4ccccc34)c(C(N)=O)cnc2c1 | 100% | 99% | 100%
32 | COc1cc2c(cc1OC)C(C(=O)Nc1ccc(C(F)(F)F)cc1)C(c1cccs1)N(C)C2=O (stereo unspecified) | 99% | 86% | 31%
33 | O=C(O)C(F)(F)F.c1cc(-c2ccc(CN3CCCC3)cc2)cc(-c2nc3ccccc3[nH]2)c1 | 100% | 52% | 25%
34 | Cc1cc(NC(=O)NCCN2CCC(NC(=O)c3ccc(F)cc3)CC2)c2ccccc2n1 | 99% | 76% | 0%
35 | COc1cc(C)cc(CN2CCC(Cc3ccccc3)CC2)c1O | 97% | 94% | 35%
36 | Cn1cnc2c(SCc3ccccc3OCc3ccccc3)ncnc21 | 86% | 34% | 6%
37 | CC(C)c1ccc(NC(=O)c2ccc(NCCCN(C)Cc3ccccc3)c([N+](=O)[O-])c2)cc1 | 100% | 35% | 21%
38 | CCc1ccc(-n2c(NC(=O)c3ccccc3)nc3ccc(S(=O)(=O)NC(C)C(C)C)cc32)cc1 (stereo unspecified) | 88% | 0% | 48%
39 | O=C(NCC1CCC(CNCCCc2ccccc2)CC1)c1cc(Cl)cc(Cl)c1 (stereo unspecified) | 89% | 13% | 58%
40 | COc1cc(C(F)(F)F)nc2c(CNCCCNc3cc(=O)c4ccccc4[nH]3)scc12.Cl | 92% | 16% | 0%
41 | c1ccc(-c2nc(Nc3nc4ccccc4[nH]3)[nH]c2-c2ccccc2)cc1 | 96% | 61% | 14%
42 | CC1CC(NCCCNc2cc(=O)c3ccccc3[nH]2)c2c(Cl)c(Cl)cc(Cl)c21 (stereo unspecified) | 87% | 52% | 6%
43 | O=C(CN1CCCCC1)Nc1ccc(Nc2nccc(NCC(O)c3ccccc3)n2)cc1 (stereo unspecified) | 100% | 95% | 62%
44 | CCN(CC)CCCC(C)Nc1ccnc2ccc(-c3ccccc3)cc12 (stereo unspecified) | 98% | 21% | 0%
45 | CCCCc1ccc(C(=O)Nc2ccc3nc(N4CCN(C)CC4)cc(C)c3c2)cc1 | 90% | 21% | 44%
46 | FC(F)(F)c1cccc(CNCC2CCN(CC3CCCCC3)CC2)c1.O=C(O)C(F)(F)F | 100% | 24% | 21%
47 | Cc1ccccc1Cn1c(CN2CCC(C(=O)NC3CC3)CC2)cc2ccccc21 | 97% | 96% | 7%
48 | COc1ccccc1CCN(C)CCN1CCC(NC(=O)c2ccc(-c3ccc(C(F)(F)F)cc3)cc2)CC1 | 92% | 15% | 46%
49 | COc1ccc(Br)cc1/C=C/C(=O)Nc1cccc(C2CCN(C)CC2)c1.O=CO | 95% | 37% | 44%
50 | COc1cc2nc(N3CC(C)N(C(=O)Cc4ccc(-c5ccccc5)cc4)C(C)C3)nc(N)c2cc1OC (stereo unspecified) | 100% | 12% | 26%
51 | COc1cc2c(cc1OC)CN(CCc1ccc(NC(=O)c3cc4cc(OC(F)(F)F)ccc4[nH]3)cc1)CC2 | 99% | 20% | 36%
52 | CCCCCCN1CCC(NCc2ccc(CN(C)C)cc2)CC1.O=C(O)C(F)(F)F | 92% | 26% | 18%
